Bioassay records (PubChem)
Shown are actives, neighbours in structure and some others; about 6.7% of the full set was active somewhere.
KB-3-1 cytotox = KB-3-1 parental cell cytotoxicity; KB-3-1 viability, CellTiter-Glo ATP luminescence, 72 h; Potency, µM (top dose mostly 46.1 µM), hits mostly cytotoxic; 1.4% of 400,000 active; AID 1347075; note: nearly all actives have a fitted effect of over 60% in size
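Here the drug-naive KB-3-1 line serves as comparator for MDR sub-line selectivity; cells received compound titrations, 72 h at 37 °C, then CellTiter-Glo readout.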
PINK1 expr mod = PINK1 expression modulation; PINK1 immunofluorescence, high-content cytometry, 24 h; Potency, µM (top dose mostly 76.6 µM), most hits filed as activators; 0.2% of 410,000 active; AID 624263; active = well fitted activation curve with a large enough effect; inconclusive = small, poorly fitted or top-dose-only effect; cell line not stated here; note: nearly all actives have a fitted effect of over 65% in size
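Compound titrations (5 concentrations, 24 h) on a stable cell line; DMSO and CCCP controls. Endpoint: fixed-cell PINK1 immunofluorescence with mitochondrial, cell and nuclear markers, scanned by microplate cytometer.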
KB-V1 MDR tox = KB-V1 MDR subline cytotoxicity | KB-V1 MDR cells viability, CellTiter-Glo, 72 h | Potency, µM (doses to about 46.1 µM), actives largely listed as cytotoxic | 3.4% of 400,000 active | AID 1347076; note: nearly all actives have a fitted effect of over 60% in size
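Readout: CellTiter-Glo luminescence, 10 min after addition. Cells: KB-V1 MDR subline, 72 h at 37 degrees C with compound. Analysis: corrected, normalized data fitted to concentration-effect curves.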
SW480 rereplic = DNA re-replication induction in SW480 cells; SW480 DNA re-replication, Hoechst DNA content imaging, 48 h; Potency, µM (titrated, usually from 46.1 µM), hits mostly activators; 1.8% of 340,000 active; note: nearly all actives have a fitted effect of over 55% in size
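First, 250 cells per well were seeded. Next, compound or vehicle (23 nL) was pinned in, plates sat 48 hr at 37 C. Finally Hoechst was added for 40 min before fluorescence scanning.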
MCF10A rerep = DNA re-replication induction in MCF 10a cells; 2.9% of 350,000 active; MCF 10A DNA re-replication, Hoechst nuclear intensity, 48 h; AID 624296; Potency, µM (highest dose often 46.1 µM), most hits filed as activators; note: nearly all actives have a fitted effect of over 50% in size
Each line names hits and unclear results; the compound was inactive in the other large screens. Unless noted, calls come from the whole dose curve; as a rule, active = well fitted curve in the direction sought with a large enough effect; inconclusive = small, poorly fitted or top-dose-only effect, or another doubt; inactive = no such curve, though single readings can be large; an effect the other way counts as inactive or inconclusive.

CCCCC1S/C(=N/N=C/c2ccc(OC)cc2)N(Cc2ccc(OC)cc2)C1=O (configuration not stated)	KB-V1 MDR tox 8.2µM, SW480 rereplic inconclusive
Cc1ccc(Nc2cc(C)c3c(O)cccc3n2)cc1C	none
O=C(NNS(=O)(=O)c1ccc(CCCl)cc1)C(O)(c1ccccc1)c1ccccc1	KB-V1 MDR tox 16.4µM
CCOC(=O)C1=CC[C@@H](c2cccc(C)c2)N(S(=O)(=O)c2ccc(C)cc2)[C@H]1C(=O)OCC	KB-3-1 cytotox inconclusive, KB-V1 MDR tox inconclusive, MCF10A rerep inconclusive
CCOc1c(OC(C)=O)ccc(/C=C/c2ccc3cccc(OC(C)=O)c3n2)c1[N+](=O)[O-]	KB-3-1 cytotox inconclusive, KB-V1 MDR tox 12µM, SW480 rereplic inconclusive, MCF10A rerep inconclusive
NNC(=O)c1sc(-c2ccccc2)cc1N	KB-V1 MDR tox inconclusive, MCF10A rerep 21µM
CCOc1ccccc1Oc1c(C)oc2cc(OC(=O)N3CCOCC3)ccc2c1=O	KB-V1 MDR tox 23.1µM
CCc1ccc(-n2c(=O)c3c(C)c(C)sc3n(CC(=O)NCc3ccc(C)cc3)c2=O)cc1	none (no result: SW480 rereplic, MCF10A rerep)
COc1ccc(/C=C2\CCn3c2nc2cc(C(=O)O)ccc2c3=O)cc1O	none
CC(C)NC(=O)Cn1ncn2c(cc3cc(F)ccc32)c1=O	none (no result: SW480 rereplic, MCF10A rerep)
O=C(Nc1ccccc1C(=O)NC1CCCCC1)c1ccccc1	none
COc1ccc(C(=O)NCCn2cc(SCC(=O)NCc3ccco3)c3ccccc32)cc1	KB-3-1 cytotox 16.4µM, KB-V1 MDR tox inconclusive, SW480 rereplic inconclusive
COc1cccc(NC(=O)Nc2nnc(Cc3ccccc3F)s2)c1	KB-V1 MDR tox inconclusive, MCF10A rerep 14.6µM
COc1ccc(-c2ccc(-c3noc(-c4ccccc4C)n3)c(OC)n2)cc1	MCF10A rerep 15µM
CCN(CC)CCn1c(=N)n(CC(O)COc2ccccc2)c2ccccc21 (configuration not stated)	SW480 rereplic 21µM
Cc1nc(N2CCN(Cc3ccccc3)CC2)nc2c1C(=O)CC(C)C2 (configuration not stated)	KB-V1 MDR tox 21µM
COc1ccc(-c2cc(-c3c(O)c(OC)c4occc4c3OC)[nH]n2)cc1	KB-3-1 cytotox inconclusive, KB-V1 MDR tox 13µM, SW480 rereplic inconclusive, MCF10A rerep inconclusive
CCc1cccc(C)c1NC(=O)Cn1nnc(-c2nc(-c3ccccc3F)no2)c1N	none (no result: KB-3-1 cytotox, KB-V1 MDR tox, SW480 rereplic, MCF10A rerep)
N#CC1(Cc2ccccc2Cl)c2ccccc2C=CN1C(=O)c1ccccc1 (configuration not stated)	KB-3-1 cytotox inconclusive, KB-V1 MDR tox 21µM
C/C(=N\NC(=O)C(N)=O)c1ccc(OC(F)F)cc1	none
CN1/C(=C\C=[N+](C)c2ccccc2)C(C)(C)c2ccccc21	KB-3-1 cytotox 3.3µM
CCc1ccc(CNC(=O)CSc2cc(=O)n(CC)c3ccccc23)cc1	KB-3-1 cytotox inconclusive (no result: SW480 rereplic, MCF10A rerep)
COc1ccc2cc(/C=N/O)c(Cl)nc2c1	KB-V1 MDR tox inconclusive
Cc1ccc(-c2onc(C)c2C)cc1S(=O)(=O)NCc1ccc(N(C)C)cc1	none (no result: KB-3-1 cytotox, KB-V1 MDR tox, SW480 rereplic, MCF10A rerep)
CC(C)(C)OC(=O)N[C@@H](Cc1ccccc1)c1nnc(SCC(=O)c2ccc(Cl)cc2)o1	KB-V1 MDR tox 16.4µM, SW480 rereplic inconclusive, MCF10A rerep inconclusive
CN(C)CCCN(C(=O)c1cc2cc([N+](=O)[O-])ccc2s1)c1nc2cc3c(cc2s1)OCCO3	KB-3-1 cytotox inconclusive, KB-V1 MDR tox 18µM, SW480 rereplic 10µM, MCF10A rerep inconclusive
O=C1NC[C@H](Cc2ccccc2)N(CCc2cccc(F)c2)C1=O	KB-V1 MDR tox inconclusive
O=C1C(N2CCOCC2)=Cc2cccc3cccc1c23	KB-V1 MDR tox 16.4µM (no result: SW480 rereplic, MCF10A rerep)
CCOc1ccc(-c2nnn(CC#N)n2)cc1OC	KB-3-1 cytotox inconclusive, SW480 rereplic inconclusive, MCF10A rerep 10.3µM
O=C1CC(N2CCSCC2)C(=O)N1c1cccc(Cl)c1 (configuration not stated)	KB-V1 MDR tox inconclusive, SW480 rereplic inconclusive, MCF10A rerep 0.82µM
Cc1ccc(-c2cnc(C(O)c3ccc(Cl)cc3C)[nH]2)cc1 (configuration not stated)	none (no result: SW480 rereplic, MCF10A rerep)
COc1ccc(N2CCN(C(=O)NCc3ccc(C)cc3)CC2)cc1	KB-3-1 cytotox 0.517µM, KB-V1 MDR tox 5.8µM, SW480 rereplic inconclusive, MCF10A rerep inconclusive
CN(Cc1ccccc1)Cc1nc2c(c(=O)n(C)c(=O)n2C)n1Cc1ccccc1Cl	KB-V1 MDR tox 9.2µM
COc1cc(OC)c(C2=Nc3ccc(Br)cc3C(c3ccccc3)N2CC(=O)NN)cc1OC (configuration not stated)	MCF10A rerep 2.9µM
CCOc1ccc(NC(=O)c2c(NC(=O)CNCCN3CCOCC3)sc3c2CCC3)cc1	SW480 rereplic 7.31µM
